# According to ChEMBL document CHEMBL1961873, “Compounds: GSK PKIS; Assays: Nanosyn kinase panel” (2012):
# Key:
# [1] = biological target: RAC-alpha serine/threonine-protein kinase (Homo sapiens) (UniProt P31749); settings: at 0.1 µM
# [2] = biological target: RAC-alpha serine/threonine-protein kinase (Homo sapiens) (UniProt P31749); settings: at 1 µM
# [3] = biological target: RAC-beta serine/threonine-protein kinase (Homo sapiens) (UniProt P31751); settings: at 0.1 µM
# [4] = biological target: RAC-beta serine/threonine-protein kinase (Homo sapiens) (UniProt P31751); settings: at 1 µM
# [5] = biological target: RAC-gamma serine/threonine-protein kinase (Homo sapiens) (UniProt Q9Y243); settings: at 0.1 µM
# [6] = biological target: RAC-gamma serine/threonine-protein kinase (Homo sapiens) (UniProt Q9Y243); settings: at 1 µM
# [7] = biological target: G protein-coupled receptor kinase 6 (Homo sapiens) (UniProt P43250); settings: at 0.1 µM
# Sequence of G protein-coupled receptor kinase 6 (Homo sapiens) (P43250 whole entry, looked up): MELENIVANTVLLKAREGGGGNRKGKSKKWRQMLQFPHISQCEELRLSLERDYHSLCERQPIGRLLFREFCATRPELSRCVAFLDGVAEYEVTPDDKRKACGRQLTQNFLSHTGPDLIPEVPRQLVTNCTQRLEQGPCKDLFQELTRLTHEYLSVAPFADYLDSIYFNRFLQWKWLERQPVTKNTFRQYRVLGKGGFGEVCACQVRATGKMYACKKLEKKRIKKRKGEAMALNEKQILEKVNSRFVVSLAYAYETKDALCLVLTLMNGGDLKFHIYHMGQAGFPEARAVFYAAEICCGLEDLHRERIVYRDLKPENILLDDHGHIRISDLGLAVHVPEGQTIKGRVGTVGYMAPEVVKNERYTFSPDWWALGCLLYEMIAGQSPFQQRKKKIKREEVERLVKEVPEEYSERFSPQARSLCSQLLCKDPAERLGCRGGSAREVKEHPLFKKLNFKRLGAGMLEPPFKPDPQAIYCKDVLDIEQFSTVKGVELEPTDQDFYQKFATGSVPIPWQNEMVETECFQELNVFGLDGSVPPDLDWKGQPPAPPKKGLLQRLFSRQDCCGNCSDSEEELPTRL
# [8] = biological target: G protein-coupled receptor kinase 6 (Homo sapiens) (UniProt P43250); settings: at 1 µM
# [9] = biological target: Rhodopsin kinase GRK7 (Homo sapiens) (UniProt Q8WTQ7); settings: at 0.1 µM
# [10] = biological target: Rhodopsin kinase GRK7 (Homo sapiens) (UniProt Q8WTQ7); settings: at 1 µM
# [11] = biological target: Serine/threonine-protein kinase MRCK alpha (Homo sapiens) (UniProt Q5VT25); settings: at 0.1 µM
# [12] = biological target: Serine/threonine-protein kinase MRCK alpha (Homo sapiens) (UniProt Q5VT25); settings: at 1 µM
# [13] = biological target: Serine/threonine-protein kinase MRCK beta (Homo sapiens) (UniProt Q9Y5S2); settings: at 0.1 µM
# Sequence of Serine/threonine-protein kinase MRCK beta (Homo sapiens) (Q9Y5S2 whole entry): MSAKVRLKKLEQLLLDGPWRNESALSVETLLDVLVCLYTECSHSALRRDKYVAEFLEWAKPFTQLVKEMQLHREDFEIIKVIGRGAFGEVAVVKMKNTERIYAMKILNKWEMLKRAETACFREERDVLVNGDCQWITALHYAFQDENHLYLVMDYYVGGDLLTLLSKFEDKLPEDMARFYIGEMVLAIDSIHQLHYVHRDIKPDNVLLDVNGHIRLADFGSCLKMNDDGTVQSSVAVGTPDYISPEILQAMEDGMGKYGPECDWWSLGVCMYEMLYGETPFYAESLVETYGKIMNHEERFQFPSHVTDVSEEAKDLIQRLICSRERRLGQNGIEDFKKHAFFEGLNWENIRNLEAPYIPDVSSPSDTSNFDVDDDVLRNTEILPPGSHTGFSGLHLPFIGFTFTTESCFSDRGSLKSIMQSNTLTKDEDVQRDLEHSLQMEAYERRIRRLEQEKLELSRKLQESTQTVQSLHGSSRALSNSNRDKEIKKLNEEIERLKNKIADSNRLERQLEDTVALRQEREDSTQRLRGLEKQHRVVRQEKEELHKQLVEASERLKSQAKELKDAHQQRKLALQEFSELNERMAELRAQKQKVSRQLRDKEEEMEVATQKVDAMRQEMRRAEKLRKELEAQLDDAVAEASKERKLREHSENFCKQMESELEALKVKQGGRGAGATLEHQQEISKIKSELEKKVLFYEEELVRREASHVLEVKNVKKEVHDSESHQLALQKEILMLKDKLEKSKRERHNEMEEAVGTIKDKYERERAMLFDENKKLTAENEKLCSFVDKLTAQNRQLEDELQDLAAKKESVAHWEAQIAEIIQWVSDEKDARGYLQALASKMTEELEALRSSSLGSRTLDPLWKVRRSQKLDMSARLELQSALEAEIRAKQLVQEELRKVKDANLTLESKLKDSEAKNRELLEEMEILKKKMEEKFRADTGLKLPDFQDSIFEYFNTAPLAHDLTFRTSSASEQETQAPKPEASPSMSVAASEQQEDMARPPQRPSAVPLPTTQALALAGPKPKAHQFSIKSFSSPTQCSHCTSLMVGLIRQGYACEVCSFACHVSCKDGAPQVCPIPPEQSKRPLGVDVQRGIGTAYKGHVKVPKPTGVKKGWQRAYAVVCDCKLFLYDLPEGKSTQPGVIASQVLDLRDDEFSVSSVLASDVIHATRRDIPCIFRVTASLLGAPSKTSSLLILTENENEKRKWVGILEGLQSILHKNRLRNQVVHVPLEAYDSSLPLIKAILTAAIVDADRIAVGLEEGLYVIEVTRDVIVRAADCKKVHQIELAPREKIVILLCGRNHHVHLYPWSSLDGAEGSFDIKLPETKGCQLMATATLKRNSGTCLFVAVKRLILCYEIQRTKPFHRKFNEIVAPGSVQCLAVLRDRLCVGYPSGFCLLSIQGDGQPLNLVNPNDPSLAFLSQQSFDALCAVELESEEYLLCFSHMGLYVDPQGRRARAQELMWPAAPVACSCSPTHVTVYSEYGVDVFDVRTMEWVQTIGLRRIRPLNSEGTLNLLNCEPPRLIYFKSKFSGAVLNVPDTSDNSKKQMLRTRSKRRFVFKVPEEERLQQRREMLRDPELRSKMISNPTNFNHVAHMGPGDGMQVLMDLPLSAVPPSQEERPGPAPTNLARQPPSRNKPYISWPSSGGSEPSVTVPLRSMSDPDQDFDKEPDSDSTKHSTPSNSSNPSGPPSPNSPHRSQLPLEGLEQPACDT
# [14] = biological target: Serine/threonine-protein kinase MRCK beta (Homo sapiens) (UniProt Q9Y5S2); settings: at 1 µM
# [15] = biological target: Ribosomal protein S6 kinase alpha-5 (Homo sapiens) (UniProt O75582); settings: at 0.1 µM
# Sequence of Ribosomal protein S6 kinase alpha-5 (Homo sapiens) (O75582 whole entry, looked up): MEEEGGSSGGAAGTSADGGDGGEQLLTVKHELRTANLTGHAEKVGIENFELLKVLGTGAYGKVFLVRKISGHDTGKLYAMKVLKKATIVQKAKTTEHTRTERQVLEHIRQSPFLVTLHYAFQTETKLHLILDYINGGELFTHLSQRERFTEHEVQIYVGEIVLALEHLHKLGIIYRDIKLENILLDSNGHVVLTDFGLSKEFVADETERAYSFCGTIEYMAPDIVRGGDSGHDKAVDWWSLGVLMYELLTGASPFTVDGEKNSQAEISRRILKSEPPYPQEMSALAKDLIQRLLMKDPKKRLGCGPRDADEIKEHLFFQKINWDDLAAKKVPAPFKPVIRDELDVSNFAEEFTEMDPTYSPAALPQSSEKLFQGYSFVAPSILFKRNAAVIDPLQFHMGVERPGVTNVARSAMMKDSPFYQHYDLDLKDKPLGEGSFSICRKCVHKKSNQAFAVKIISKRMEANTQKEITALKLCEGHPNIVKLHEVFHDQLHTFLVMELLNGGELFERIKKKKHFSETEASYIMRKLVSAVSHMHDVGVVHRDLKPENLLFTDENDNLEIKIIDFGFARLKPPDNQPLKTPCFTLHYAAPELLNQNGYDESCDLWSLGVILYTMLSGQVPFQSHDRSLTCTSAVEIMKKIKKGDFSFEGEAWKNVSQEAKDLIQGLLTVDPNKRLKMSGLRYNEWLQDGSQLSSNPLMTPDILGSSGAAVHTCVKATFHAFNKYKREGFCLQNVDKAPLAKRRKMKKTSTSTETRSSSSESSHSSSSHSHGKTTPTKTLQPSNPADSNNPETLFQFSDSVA
# [16] = biological target: Ribosomal protein S6 kinase alpha-5 (Homo sapiens) (UniProt O75582); settings: at 1 µM
# [17] = biological target: Ribosomal protein S6 kinase alpha-4 (Homo sapiens) (UniProt O75676); settings: at 0.1 µM
# [18] = biological target: Ribosomal protein S6 kinase alpha-4 (Homo sapiens) (UniProt O75676); settings: at 1 µM
# [19] = biological target: Ribosomal protein S6 kinase beta-1 (Homo sapiens) (UniProt P23443); settings: at 0.1 µM
# [20] = biological target: Ribosomal protein S6 kinase beta-1 (Homo sapiens) (UniProt P23443); settings: at 1 µM
# [21] = biological target: 3-phosphoinositide-dependent protein kinase 1 (Homo sapiens) (UniProt O15530); settings: at 0.1 µM;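 also: values are mean inhibition of PDK1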
# [22] = biological target: cAMP-dependent protein kinase catalytic subunit alpha (Homo sapiens) (UniProt P17612); settings: at 0.1 µM
# [23] = biological target: cAMP-dependent protein kinase catalytic subunit alpha (Homo sapiens) (UniProt P17612); settings: at 1 µM
# [24] = biological target: Protein kinase C alpha type (Homo sapiens) (UniProt P17252); settings: at 0.1 µM
# [25] = biological target: Protein kinase C alpha type (Homo sapiens) (UniProt P17252); settings: at 1 µM
# [26] = biological target: Protein kinase C beta type (Homo sapiens) (UniProt P05771); settings: at 0.1 µM
# Sequence of Protein kinase C beta type (Homo sapiens) (P05771 2-671 limits assumed): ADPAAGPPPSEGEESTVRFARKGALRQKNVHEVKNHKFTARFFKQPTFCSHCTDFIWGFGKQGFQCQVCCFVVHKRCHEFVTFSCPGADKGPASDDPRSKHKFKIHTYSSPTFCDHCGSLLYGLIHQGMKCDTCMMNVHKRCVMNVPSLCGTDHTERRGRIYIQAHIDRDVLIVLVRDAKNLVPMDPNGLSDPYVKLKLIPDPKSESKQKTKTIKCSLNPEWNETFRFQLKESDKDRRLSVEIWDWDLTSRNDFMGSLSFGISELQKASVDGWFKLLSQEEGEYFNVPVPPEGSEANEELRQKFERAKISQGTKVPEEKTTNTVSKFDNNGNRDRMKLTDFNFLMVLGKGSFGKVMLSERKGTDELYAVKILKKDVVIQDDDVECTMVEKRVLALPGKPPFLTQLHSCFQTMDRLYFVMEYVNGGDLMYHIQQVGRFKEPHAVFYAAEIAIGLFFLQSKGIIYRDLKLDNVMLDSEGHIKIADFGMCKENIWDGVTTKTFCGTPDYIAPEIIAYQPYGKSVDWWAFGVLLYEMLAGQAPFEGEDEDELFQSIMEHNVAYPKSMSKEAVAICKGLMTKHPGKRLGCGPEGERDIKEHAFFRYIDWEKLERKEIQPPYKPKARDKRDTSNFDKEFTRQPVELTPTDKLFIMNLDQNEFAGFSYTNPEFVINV
# [27] = biological target: Protein kinase C beta type (Homo sapiens) (UniProt P05771); settings: at 1 µM
# [28] = biological target: Protein kinase C eta type (Homo sapiens) (UniProt P24723); settings: at 0.1 µM
# [29] = biological target: Protein kinase C eta type (Homo sapiens) (UniProt P24723); settings: at 1 µM
# [30] = biological target: Protein kinase C gamma type (Homo sapiens) (UniProt P05129); settings: at 0.1 µM
# [31] = biological target: Protein kinase C gamma type (Homo sapiens) (UniProt P05129); settings: at 1 µM
# [32] = biological target: Protein kinase C iota type (Homo sapiens) (UniProt P41743); settings: at 0.1 µM
# [33] = biological target: Protein kinase C iota type (Homo sapiens) (UniProt P41743); settings: at 1 µM
# [34] = biological target: Protein kinase C theta type (Homo sapiens) (UniProt Q04759); settings: at 0.1 µM
# [35] = biological target: Protein kinase C theta type (Homo sapiens) (UniProt Q04759); settings: at 1 µM
# [36] = biological target: Protein kinase C beta type (Homo sapiens) (UniProt P05771); settings: at 0.1 µM; remark: listed apart in the source
# [37] = biological target: Protein kinase C beta type (Homo sapiens) (UniProt P05771); settings: at 1 µM; remark: listed apart in the source
# [38] = biological target: Serine/threonine-protein kinase D1 (Homo sapiens) (UniProt Q15139); settings: at 0.1 µM
# [39] = biological target: Serine/threonine-protein kinase D1 (Homo sapiens) (UniProt Q15139); settings: at 1 µM
# [40] = biological target: Serine/threonine-protein kinase D2 (Homo sapiens) (UniProt Q9BZL6); settings: at 0.1 µM
# Sequence of Serine/threonine-protein kinase D2 (Homo sapiens) (Q9BZL6 whole entry): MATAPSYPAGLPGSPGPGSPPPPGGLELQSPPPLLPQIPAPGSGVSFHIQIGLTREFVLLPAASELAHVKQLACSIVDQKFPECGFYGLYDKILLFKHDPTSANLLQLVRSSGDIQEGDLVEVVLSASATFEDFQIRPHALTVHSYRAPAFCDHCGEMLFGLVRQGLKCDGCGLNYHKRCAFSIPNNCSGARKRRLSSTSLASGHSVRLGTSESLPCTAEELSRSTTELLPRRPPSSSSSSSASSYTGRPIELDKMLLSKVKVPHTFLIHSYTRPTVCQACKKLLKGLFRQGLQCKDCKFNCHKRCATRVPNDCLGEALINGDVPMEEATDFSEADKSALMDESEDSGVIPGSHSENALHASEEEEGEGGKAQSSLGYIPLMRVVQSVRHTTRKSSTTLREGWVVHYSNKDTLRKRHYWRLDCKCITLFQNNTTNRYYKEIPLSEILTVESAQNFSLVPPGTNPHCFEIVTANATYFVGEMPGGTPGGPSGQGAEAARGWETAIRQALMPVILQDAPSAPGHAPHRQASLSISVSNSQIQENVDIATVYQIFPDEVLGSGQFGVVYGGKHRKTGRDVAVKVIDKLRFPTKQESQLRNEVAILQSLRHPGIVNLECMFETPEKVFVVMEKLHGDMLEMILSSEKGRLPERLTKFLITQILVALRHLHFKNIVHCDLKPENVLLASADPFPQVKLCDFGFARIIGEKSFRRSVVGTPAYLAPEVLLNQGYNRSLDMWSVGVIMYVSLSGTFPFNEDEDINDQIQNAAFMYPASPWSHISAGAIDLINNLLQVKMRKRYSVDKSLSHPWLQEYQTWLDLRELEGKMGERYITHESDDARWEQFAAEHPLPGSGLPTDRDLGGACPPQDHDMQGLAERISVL
# [41] = biological target: Serine/threonine-protein kinase D2 (Homo sapiens) (UniProt Q9BZL6); settings: at 1 µM
# [42] = biological target: Serine/threonine-protein kinase D3 (Homo sapiens) (UniProt O94806); settings: at 0.1 µM
# [43] = biological target: Serine/threonine-protein kinase D3 (Homo sapiens) (UniProt O94806); settings: at 1 µM
# [44] = biological target: cGMP-dependent protein kinase 1 (Homo sapiens) (UniProt Q13976); settings: at 0.1 µM
# [45] = biological target: cGMP-dependent protein kinase 1 (Homo sapiens) (UniProt Q13976); settings: at 1 µM
# [46] = biological target: cGMP-dependent protein kinase 2 (Homo sapiens) (UniProt Q13237); settings: at 0.1 µM
# [47] = biological target: cGMP-dependent protein kinase 2 (Homo sapiens) (UniProt Q13237); settings: at 1 µM
# [48] = biological target: cAMP-dependent protein kinase catalytic subunit PRKX (Homo sapiens) (UniProt P51817); settings: at 0.1 µM
# Sequence of cAMP-dependent protein kinase catalytic subunit PRKX (Homo sapiens) (P51817 whole entry): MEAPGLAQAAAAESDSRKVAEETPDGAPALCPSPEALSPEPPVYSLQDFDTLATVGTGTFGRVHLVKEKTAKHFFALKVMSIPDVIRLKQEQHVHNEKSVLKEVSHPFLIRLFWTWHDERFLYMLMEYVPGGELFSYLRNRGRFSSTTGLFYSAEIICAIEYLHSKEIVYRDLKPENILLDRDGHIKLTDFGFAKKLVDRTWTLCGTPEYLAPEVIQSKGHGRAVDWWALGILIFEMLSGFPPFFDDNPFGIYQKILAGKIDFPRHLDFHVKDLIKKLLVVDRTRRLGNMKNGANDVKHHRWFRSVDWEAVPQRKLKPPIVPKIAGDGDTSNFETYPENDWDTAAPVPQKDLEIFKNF
# [49] = biological target: cAMP-dependent protein kinase catalytic subunit PRKX (Homo sapiens) (UniProt P51817); settings: at 1 µM
# [50] = biological target: Rho-associated protein kinase 1 (Homo sapiens) (UniProt Q13464); settings: at 0.1 µM
# [51] = biological target: Rho-associated protein kinase 1 (Homo sapiens) (UniProt Q13464); settings: at 1 µM
# [52] = biological target: Rho-associated protein kinase 2 (Homo sapiens) (UniProt O75116); settings: at 0.1 µM
# [53] = biological target: Rho-associated protein kinase 2 (Homo sapiens) (UniProt O75116); settings: at 1 µM
# [54] = biological target: Ribosomal protein S6 kinase alpha-1 (Homo sapiens) (UniProt Q15418); settings: at 0.1 µM
# [55] = biological target: Ribosomal protein S6 kinase alpha-1 (Homo sapiens) (UniProt Q15418); settings: at 1 µM
smiles,measurement,setting,value
CNC(=O)Oc1cc(C)c(/C=C/c2cncc(C(=O)NC)c2)c(C)c1,inhibition,[1],1.66%
same,inhibition,[2],1.83%
same,inhibition,[3],0.76%
same,inhibition,[4],1.15%
same,inhibition,[5],1.57%
same,inhibition,[6],1.51%
same,inhibition,[7],2.38%
same,inhibition,[8],-2.05%
same,inhibition,[9],0.83%
same,inhibition,[10],-7.52%
same,inhibition,[11],0.96%
same,inhibition,[12],1.01%
same,inhibition,[13],0.52%
same,inhibition,[14],2.49%
same,inhibition,[15],-0.65%
same,inhibition,[16],2.76%
same,inhibition,[17],0.7%
same,inhibition,[18],5.41%
same,inhibition,[19],2.74%
same,inhibition,[20],2.7%
same,inhibition,[21],3.92%
same,inhibition,[22],1.8%
same,inhibition,[23],1.69%
same,inhibition,[24],0.7%
same,inhibition,[25],2.8%
same,inhibition,[26],-0.06%
same,inhibition,[27],0.33%
same,inhibition,[28],0.72%
same,inhibition,[29],3.06%
same,inhibition,[30],2.88%
same,inhibition,[31],5.84%
same,inhibition,[32],1.28%
same,inhibition,[33],3.8%
same,inhibition,[34],0.64%
same,inhibition,[35],-0.84%
same,inhibition,[36],1.05%
same,inhibition,[37],0.33%
same,inhibition,[38],1.91%
same,inhibition,[39],4.8%
same,inhibition,[40],3%
same,inhibition,[41],4.22%
same,inhibition,[42],2.02%
same,inhibition,[43],3.35%
same,inhibition,[44],3.13%
same,inhibition,[45],4.05%
same,inhibition,[46],3.07%
same,inhibition,[47],5.39%
same,inhibition,[48],1.78%
same,inhibition,[49],0.62%
same,inhibition,[50],0.86%
same,inhibition,[51],4.25%
same,inhibition,[52],1.43%
same,inhibition,[53],3.24%
same,inhibition,[54],2.03%
same,inhibition,[55],4.8%
